LEDGF integ inh – blocks HIV-1 LEDGF/p75-dependent DNA integration; TR-FRET IN-LEDGF/p75 DNA integration, Eu/Cy5; inhibition, % at 3.7 µM; 370,000 tested, 0.64% active;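 active = inhibition above the screen-wide mean plus 3 SD, cut at about 13% in these data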;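 also: signal is the Cy5 over europium emission ratio at 671 and 618 nm; 0% = plate median of compound wells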
UHRF1 MBD2 ctr – human UHRF1 methylated DNA binding inhibitors; AID 687016; 370,000 tested, 0.75% active; inhibition, % at 4.4 µM; UHRF1 binding to methylated oligo, TR-FRET; in the data active = inhibition above about 21%;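 also: UHRF1 SRA domain binding a hemimethylated CpG hairpin DNA probe; 0% = median of test compound wells and 100% = reference inhibitor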
DNMT1 block – DNMT1 (human) enzyme inhibition; DNMT1 molecular beacon, Hinp1I cleavage, fluorescence; inhibition (reported as % activation of signal), % at 10 µM; 360,000 tested, 0.83% active; in the data active = inhibition above about 50%
rCAG RNA binder – binds r(CAG) RNA repeats; r(CAG) RNA repeat, TO-PRO-1 dye displacement fluorescence; inhibition, % at 3 µM; 370,000 tested, 1.3% active; AID 651821;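 active = inhibition above the plate cutoff, the mean of all test compounds on that plate plus 3 SD, cut at about 35% in these data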;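 also: 0% = DMSO alone and 100% = 100 µM mitoxantrone as full dye displacement; higher means more dye released from RNA so lower well fluorescence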
PG9 Ab binder – binds the HIV-1 gp120 antibody PG9. TR-FRET gp120-PG9 antibody binding. 360,000 tested, 0.43% active. inhibition, % at 6.7 µM; in the data active = inhibition above about 8.5%
MBD2 DNA inh – inhibitors of human MBD2 binding to methylated oligonucleotide; Q9UBB5; TR-FRET; inhibition, % at 4.4 µM; 370,000 tested, 0.31% active; in the data active = inhibition above about 13%
Target sequence (Q9UBB5 whole entry, looked up): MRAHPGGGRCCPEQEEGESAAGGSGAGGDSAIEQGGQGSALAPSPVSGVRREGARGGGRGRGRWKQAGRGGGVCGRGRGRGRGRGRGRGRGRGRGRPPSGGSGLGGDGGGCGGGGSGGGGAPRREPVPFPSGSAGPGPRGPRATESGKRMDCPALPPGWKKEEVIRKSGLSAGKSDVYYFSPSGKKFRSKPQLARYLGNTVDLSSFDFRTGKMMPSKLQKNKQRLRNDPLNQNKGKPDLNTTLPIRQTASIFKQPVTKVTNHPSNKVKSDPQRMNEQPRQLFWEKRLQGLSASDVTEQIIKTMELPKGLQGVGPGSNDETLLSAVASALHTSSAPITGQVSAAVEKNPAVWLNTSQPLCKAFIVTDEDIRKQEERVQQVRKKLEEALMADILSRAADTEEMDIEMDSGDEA
An asterisk follows results filed as active; . = no result given; + = active, no number. Hits are enriched below; roughly 3.5% of the tested compounds scored in any of these assays.

SMILES | LEDGF integ inh | UHRF1 MBD2 ctr | DNMT1 block | rCAG RNA binder | PG9 Ab binder | MBD2 DNA inh
Cc1ccc(C)c(CC(=O)N2CCCC(c3cc(C(=O)Nc4ccccc4Cl)no3)C2)c1 (stereo not given) | -1.5 | 0.5 | -0.7 | 3.5 | -0.5 | -0.8
Cc1noc(C)c1S(=O)(=O)N(C)C[C@@H]1OCc2cn(nn2)CCCC(=O)N([C@@H](C)CO)C[C@H]1C | 6.6 | 3.7 | 5.3 | 3.0 | 2.0 | -3.4
COc1ccccc1Nc1ccc(C(=O)NC2CCCCC2)cn1 | -2.2 | 26.9* | -0.4 | -5.3 | -1.7 | -1.6
CN(Cc1ccncc1)C(=O)[C@@H]1CCCN1C(=O)[C@@H]1CCCN1 | -3.8 | 21.7* | . | -0.3 | 0.5 | 4.5
O=C(N/N=C/c1ccc(O)c(O)c1)N/N=C/c1ccc(O)c(O)c1 | 91.2* | 7.3 | 19.0 | 5.9 | -8.5 | 8.7
CC(=O)Nc1ccc(NC(=O)CCc2nc3sc4c(c3c(=O)[nH]2)CCCC4)cc1 | 0.6 | 0.5 | 5.8 | 7.7 | -0.5 | 1.8
C=CCn1c(CNS(=O)(=O)c2ccc(F)cc2)n[nH]c1=S | -7.5 | 42.3* | -0.8 | -3.0 | -1.4 | -0.6
Cc1cc(C)nc(SCC(=O)c2ccc(O)c(O)c2)n1 | 10.9 | 2.9 | 11.5 | 9.5 | -2.5 | 1.0
CC(C)(CO)NCc1cc(Br)ccc1OCc1ccccc1 | -3.5 | 2.5 | 7.9 | 0.9 | -0.3 | 2.6
CCCCn1c(N)c(N(CCOC)C(=O)C2CCN(S(=O)(=O)c3ccc(Cl)cc3)CC2)c(=O)[nH]c1=O | 3.2 | 24.1* | -1.3 | -3.2 | 0.4 | 7.0
C=CCNC(=O)c1ccc(-n2cccc2)cc1 | 1.8 | 23.8* | 1.5 | 3.6 | -2.7 | 10.5
COCc1c(C(N)=O)nnn1-c1nonc1N | 3.9 | 31.7* | -1.7 | -0.7 | -0.4 | 1.3
O=C1N/C(=C/c2ccc(N3CCOCC3)o2)C(=O)N1c1ccccc1 | -5.2 | 4.1 | -2.1 | 7.5 | -3.2 | -1.5
C[C@@H]1CN([C@H](C)CO)C(=O)CCCn2nncc2CO[C@@H]1CN(C)C(=O)Nc1cccc2ccccc12 | -2.9 | -2.3 | 5.4 | 0.9 | 1.1 | -3.6
COc1cc(CNC2CCCC2)c(Br)cc1OC1CCCC1 | -4.3 | 30.1* | -0.7 | -0.2 | 0.7 | 0.0
C=CCn1c(N)c(C(=O)OC(C)(C)C)c2nc3ccccc3nc21 | -0.4 | -9.8 | -2.9 | -1.5 | -0.2 | -5.6
CCc1ccc(NC(=O)CN(c2ccc3c(c2)OCO3)S(=O)(=O)c2c(C)noc2C)cc1 | 3.1 | 32.6* | 5.2 | 2.2 | -2.8 | 0.9
COc1ccc(NC(=O)c2cc3ccccn3n2)cc1 | 4.3 | 29.5* | 3.6 | 3.4 | 0.0 | -6.3
O=C(Nc1nc2ccccc2n1CCOc1ccccc1)c1ccco1 | 5.9 | -0.9 | -2.5 | -2.6 | -1.4 | -4.9
CC1=C(C)CC(C(=O)Nc2nc(-c3ccc(F)cc3)c(C)s2)C(C(=O)O)C1 (stereo not given) | 0.5 | 7.8 | 1.3 | 12.6 | 0.2 | 1.8
COc1ccc(/C=C/S(=O)(=O)NCC(C)C)c(CNC(=O)OC(C)(C)C)c1 | -2.6 | 2.4 | . | 2.1 | . | -2.3
COc1ccccc1NS(=O)(=O)c1ccc(C)c(NC(=O)c2c(C)noc2C)c1 | -1.9 | 3.8 | 3.8 | 2.7 | 1.2 | 6.3
CCN1CCN(C2=CC3=CC(=C(C#N)C#N)CCC3CC2)CC1 (stereo not given) | . | . | + | . | . | .
COc1cccc(/C=N/NC(=O)CCc2n[nH]c(=O)[nH]c2=O)c1O | -5.2 | -3.6 | 4.5 | 0.1 | -1.4 | -4.2
Cc1cccc(NC(=S)N(CCCN2CCOCC2)Cc2cn(C)c3ccccc23)c1 | 0.5 | 41.8* | 0.5 | 2.7 | -1.3 | 1.0
SMILES | LEDGF integ inh | UHRF1 MBD2 ctr | DNMT1 block | rCAG RNA binder | PG9 Ab binder | MBD2 DNA inh
COc1cc(C)c2c(c1OC)C(=O)CC2 | 3.7 | 7.2 | -0.7 | 1.4 | 1.1 | 1.8
Cc1c(Cc2ccccc2)c(=O)oc2c(C)c(OCc3nn[nH]n3)ccc12 | 5.3 | 0.4 | 7.5 | 58.9* | 0.6 | -0.3
COc1ccc(/C=C/c2nc(-c3ccccc3O)n[nH]2)cc1OC | 3.7 | -1.9 | -18.1 | 47.9* | -1.5 | -6.2
O=C(NCc1ccccc1)/C(=C/c1ccco1)NC(=O)c1ccco1 | 4.5 | -3.0 | -1.9 | -1.7 | 0.7 | -2.3
CCCCCNC(=O)C(c1cc2ccccc2o1)n1c(=O)c(-c2ccco2)nc2ccccc21 (stereo not given) | 2.6 | 4.4 | . | 34.3 | -0.6 | -1.3
COc1cc(C(=O)Nc2nc3ccccc3s2)ccc1OCc1c(C)noc1C | 3.0 | 3.6 | 1.4 | -8.9 | 11.0* | -1.1
Cc1cccc2c1NC1(CCCC1)CC2C (stereo not given) | -1.4 | 22.5* | 21.9 | 0.0 | -0.9 | -3.3
N=C1C(c2nc3ccccc3s2)=C(O)CN1NC(=O)c1ccco1 | -2.5 | 39.4* | 1.4 | 8.1 | -1.2 | -2.4
CCOC(=O)/C(C#N)=C/c1ccc(OC(=O)c2ccccn2)cc1 | -1.1 | -6.3 | 2.2 | 2.5 | -2.1 | -5.2
COc1ccccc1NC(=O)/C(=C/c1cccc([N+](=O)[O-])c1)c1ccccc1 | -4.5 | 46.7* | -1.3 | 2.6 | -0.9 | -3.4
NS(=O)(=O)c1ccc(-c2ccc(/C=C3\NC(=S)NC3=O)o2)cc1 | 11.7 | -5.7 | -1.1 | 21.0 | -6.3 | -8.9
COCCN(C(=O)CSc1ncn[nH]1)c1c(N)n(Cc2ccccc2)c(=O)[nH]c1=O | 4.9 | 26.9* | 1.3 | 5.9 | 1.6 | 4.3
Cc1nc2nc(-c3ccccc3)cn2nc1C | -3.1 | -5.7 | -4.6 | -0.8 | 1.5 | -0.1
Cc1cc(NS(=O)(=O)c2ccc(Nc3nc(-c4sc(N)nc4C)cs3)cc2)no1 | . | . | 85.5* | . | . | .
CCC(C)NC(=O)c1cc2cc3ccc(OC)cc3nc2s1 (stereo not given) | 5.5 | -3.2 | -1.3 | -1.2 | 1.1 | -7.7
CC(C)N1CCN(C(=O)c2ccc([N+](=O)[O-])cc2)CC1 | 0.6 | 2.4 | 1.8 | 0.4 | -0.2 | -3.1
O=C(COc1cccnc1[N+](=O)[O-])N1CCN(C(=O)c2ccco2)CC1 | -5.6 | 25.2* | 11.3 | -1.5 | -1.6 | 3.7
O=C(N/N=C/C(Br)=C/c1ccccc1)c1n[nH]c2c1CCC2 | . | . | 57.3* | . | . | .
Cc1cccc(NC(=O)c2c(O)c3ccccc3n(C)c2=O)c1 | 3.7 | -0.1 | 4.1 | 2.8 | -1.6 | 1.6
O=C(NN=Cc1cccc(OCc2ccccc2)c1)c1cc(-c2ccc(Cl)cc2)n[nH]1 | 2.4 | -0.3 | . | 11.2 | . | -2.3
Cc1nc2ccccc2n1CCc1nc2c3ccccc3nc(=S)n2[nH]1 | -2.9 | 21.5* | 3.5 | 5.5 | 0.1 | -1.0
Cc1occc1-c1nnc(SCC(=O)Nc2nc3ccccc3s2)o1 | 3.1 | 23.1* | 6.7 | 3.4 | 0.4 | -1.3
